High-throughput results: PubChem BioAssay, National Center for Advancing Translational Sciences (NCATS)
DT40 TDP1 no CPT: qHTS for Inhibitors of human tyrosyl-DNA phosphodiesterase 1 (TDP1): qHTS in cells in absence of CPT; DT40 Tdp1-/- hTDP1 cells, no CPT, ATP luminescence, 48 h; Potency, µM (doses to about 46.2 µM), usual class: inhibitors; 420,000 compounds, 15% hits; AID 686978, 2013; further: nearly all actives have a fitted effect of over 55% in size
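Luminescent ATP content (CellTiter-Glo) served as the growth readout. Knockout chicken DT40 cells expressing human TDP1 were exposed to compounds without camptothecin for a minimum 48 hr at 37 °C.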
HT1080NT lethal: qHTS for induction of synthetic lethality in tumor cells producing 2HG: qHTS for the HT-1080-NT fibrosarcoma cell line; HT-1080-NT fibrosarcoma viability, CellTiter-Glo ATP luminescence, 48 h; Potency, µM (top dose mostly 46.1 µM), usual class: cytotoxic; 360,000 compounds, 1.6% hits; AID 686970, 2013;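 further: NT is the 2HG producing partner of a matched IDH1 knockdown line; nearly all actives have a fitted effect of over 55% in size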
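Luminescent CellTiter-Glo readout after 48 hours of compound exposure at 37 degrees C defined viability of HT-1080-NT cells. Activity was normalized to DMSO wells and cell-free media wells; concentration-response curves were fitted and assigned curve classes.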
HT1080 IDH1KD tx: qHTS for induction of synthetic lethality in tumor cells producing 2HG: qHTS for the HT-1080-IDH1KD cell line | HT-1080 IDH1 knockdown viability, ATP luminescence, 48 h | Potency, µM (titrated, usually from 46.1 µM), actives largely listed as cytotoxic | 360,000 compounds, 2% hits
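Using the IDH1-knockdown HT-1080 line run in the same batch and compound series as the NT line, viability after 48 h at 37 °C was determined by CellTiter-Glo luminescence and expressed as % activity.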
DT40 TDP1 CPT: qHTS for Inhibitors of human tyrosyl-DNA phosphodiesterase 1 (TDP1): qHTS in cells in presence of CPT | 420,000 compounds, 12% hits | Potency, µM (doses to about 46.2 µM), usual class: inhibitors | chicken DT40 Tdp1-/-;hTDP1 cells + 20 nM CPT, ATP luminescence, 48 h | AID 686979, 2013; further: nearly all actives have a fitted effect of over 55% in size
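Chicken DT40 Tdp1-/- cells complemented with human TDP1, 400 cells/well, exposed to compounds plus 20 nM camptothecin for at least 48 h at 37 C; viability read as ATP content by CellTiter-Glo luminescence.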
IL-1B inflam inh: qHTS for Inhibitors of Inflammasome Signaling: IL-1-beta AlphaLISA Primary Screen | activity change, % at 57.5 µM | 360,000 compounds, 4.7% hits | THP-1 LPS/ATP IL-1B secretion, AlphaLISA, 16 h; hits give low values; in the data active means activity change below about -50%; inconclusive means mostly about -30% to -49%
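THP-1 cells pretreated 1 hr with compounds (up to 57.5 uM final), then stimulated with LPS (250 ng/mL final) plus ATP (1.25 mM final); secreted IL-1B measured by AlphaLISA after 16 hr, decreased signal indicating inhibition.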
Large screens that a line does not name were inactive. Most compounds without a hit are left out; they make up all but 19% or so of the library. Unless noted, the call rests on the fitted dose curve; in most records, active means well fitted curve in the direction sought with a large enough effect; inconclusive means small, poorly fitted or top-dose-only effect, or another doubt; inactive means no such curve, though single readings can be large; an effect the other way counts as inactive or inconclusive.

CC(=O)C[C@H](O)CC(=O)[C@H]1OC(=O)[C@@H](C)CCCCc2ccccc21	none
COCCCN(C(=O)Cc1coc2cc(C)c(C)cc12)c1c(N)n(Cc2ccccc2)c(=O)[nH]c1=O	none
COc1ccc(NC(=O)c2oc3ccccc3c2NC(=O)c2cc(OC)c(OC)c(OC)c2)cc1	DT40 TDP1 no CPT 12µM, DT40 TDP1 CPT 21µM (no result: HT1080NT lethal, HT1080 IDH1KD tx, IL-1B inflam inh)
Cn1nc(C(=O)Nc2ccc(S(=O)(=O)N3CCCCC3)cc2)ccc1=O	DT40 TDP1 no CPT 21µM, DT40 TDP1 CPT inconclusive
O=C(CCN1CCCCC1)c1ccc2c(c1)OCCO2	DT40 TDP1 no CPT 16µM, HT1080NT lethal inconclusive, HT1080 IDH1KD tx 5.6µM, DT40 TDP1 CPT 21µM, IL-1B inflam inh -86
Cc1ccc(C)c(N2C(=O)CN=C2Nc2ccccc2Cl)c1	none
O=C(COCc1cc(-c2ccc(F)cc2)on1)Nc1cc(Cl)cc(Cl)c1	DT40 TDP1 no CPT inconclusive (no result: HT1080NT lethal, HT1080 IDH1KD tx, IL-1B inflam inh)
CCN(CC)CCNC(=O)Cn1nc(C)c2c(C)n(-c3ccccc3)nc2c1=O	none (no result: HT1080NT lethal, HT1080 IDH1KD tx, IL-1B inflam inh)
COc1ccc(NC(=O)COC(=O)c2cccn2C)cc1S(=O)(=O)N1CCCCC1	DT40 TDP1 no CPT inconclusive
Cc1ccccc1Nc1c(-c2ccc(N3CCOCC3)cc2)nc2ccc(Br)cn12	DT40 TDP1 no CPT 14.6µM, DT40 TDP1 CPT 11.6µM (no result: HT1080NT lethal, HT1080 IDH1KD tx, IL-1B inflam inh)
Cc1cccc(OC(C)C(=O)Nc2nc(-c3ccncc3)cs2)c1 (centres undefined)	DT40 TDP1 no CPT 23.1µM, DT40 TDP1 CPT inconclusive
Cc1nn(C)c(C(=O)N/N=C/c2cccnc2)c1Br	none
O=C(c1cc(-c2ccncc2)nc2ccccc12)N1CCN(Cc2ccccc2)CC1	DT40 TDP1 no CPT 21µM, DT40 TDP1 CPT 21µM, IL-1B inflam inh -60
CCOC(=O)[C@]12CCC=C1N(Cc1ccco1)C(=O)[C@H](CC(=O)NCCCCc1ccccc1)C2	DT40 TDP1 no CPT inconclusive, DT40 TDP1 CPT inconclusive
CC(C)(C)OC(=O)N1CC=C2C(C#N)=C(N)C(C#N)(C#N)C(c3cccs3)C2C1 (centres undefined)	DT40 TDP1 no CPT 23µM, DT40 TDP1 CPT inconclusive
Cc1ccc(Cn2c(C(=O)NCCCN3CCOCC3)cc3sccc32)cc1	DT40 TDP1 no CPT inconclusive, HT1080NT lethal 16µM, HT1080 IDH1KD tx inconclusive
COc1cccc(-c2c(NC(=O)c3ccco3)oc3ccccc3c2=O)c1	none
COc1ccccc1NC(=O)Nc1nc(CC(=O)Nc2ccc(F)c(F)c2)cs1	DT40 TDP1 no CPT 15µM, DT40 TDP1 CPT inconclusive, IL-1B inflam inh -69
CC(C)OCCCNC(=O)c1c2c(nc3ccccc13)C(=O)N(C1CCCCC1)C2	none (no result: HT1080NT lethal, HT1080 IDH1KD tx, IL-1B inflam inh)
O=C(c1cccc2ccccc12)N1CCN(c2ccc([N+](=O)[O-])c(N3CCOCC3)c2)CC1	DT40 TDP1 no CPT 21µM, DT40 TDP1 CPT 9.2µM
CCN1CCCC1CN(Cc1cc2cc(C)ccc2[nH]c1=O)C(=O)Nc1ccccc1OC (centres undefined)	DT40 TDP1 no CPT 20.6µM, DT40 TDP1 CPT inconclusive
COc1ccc(C(=O)NCC(c2cccs2)S(=O)(=O)c2cccs2)cc1 (centres undefined)	DT40 TDP1 no CPT 16µM, DT40 TDP1 CPT inconclusive (no result: HT1080NT lethal, HT1080 IDH1KD tx, IL-1B inflam inh)
O=C1CN(C(=O)COC(=O)c2ccc(N3CCCCCC3)c([N+](=O)[O-])c2)c2ccccc2N1	none
O=C(c1nc2ccccn2c1CNCCn1ccc2ccccc21)N1CCOCC1	DT40 TDP1 CPT inconclusive
COc1cc(NC(=O)Nc2nc(C(N)C3CCCCC3)cs2)cc(OC)c1OC (centres undefined)	DT40 TDP1 no CPT 23µM, HT1080 IDH1KD tx 21µM, DT40 TDP1 CPT 16µM
